Experimental data: PubChem BioAssay (Tox21)
Several values for one entry are separate records, joined by “and”; a condition that tells them apart may be missing. Equal entries are not always repeated. The source holds several records for some structures; these can differ, active in one and inactive in another. Activity calls are given as the source filed them. Entries that show only a call come without a potency. Unless noted, calls come from the whole dose curve; as a rule, active = well fitted curve in the direction sought with a large enough effect in the repeat runs; inconclusive = weak or mixed curves; inactive = no such curve, though single readings can be large; an effect the other way counts as inactive or inconclusive.

Tests used:
[1] = test system: thyroid hormone receptor (rat, GH3 cells); assay: qHTS assay to identify small molecule agonists of the thyroid receptor (TR) signaling pathway (AID 743066; calls by dose curve); details: GH3.TRE-Luc cells, TR agonist luciferase, 24 h; series mostly up to 83.9 µM
[2] = qHTS assay to identify small molecule antagonists of the estrogen receptor alpha (ER-alpha) signaling pathway - cell viability counter screen (AID 743074; calls by dose curve; note: nearly all actives have a fitted effect of over 45% in size; note: potency is the fitted concentration of half-maximal effect); details: ERalpha-bla HEK293 viability, CellTiter-Glo luminescence, 18 h; series mostly up to 69.4 µM
[3] = target: Estrogen receptor (Homo sapiens) (UniProt P03372); assay: qHTS assay to identify small molecule agonists of the estrogen receptor alpha (ER-alpha) signaling pathway (AID 743075; calls by dose curve; note: potency is the fitted concentration of half-maximal effect); details: HEK293 ER-alpha-UAS-bla, beta-lactamase FRET ratio, 18 h; series mostly up to 70.1 µM
Chain of Estrogen receptor (Homo sapiens) (P03372 whole entry, looked up): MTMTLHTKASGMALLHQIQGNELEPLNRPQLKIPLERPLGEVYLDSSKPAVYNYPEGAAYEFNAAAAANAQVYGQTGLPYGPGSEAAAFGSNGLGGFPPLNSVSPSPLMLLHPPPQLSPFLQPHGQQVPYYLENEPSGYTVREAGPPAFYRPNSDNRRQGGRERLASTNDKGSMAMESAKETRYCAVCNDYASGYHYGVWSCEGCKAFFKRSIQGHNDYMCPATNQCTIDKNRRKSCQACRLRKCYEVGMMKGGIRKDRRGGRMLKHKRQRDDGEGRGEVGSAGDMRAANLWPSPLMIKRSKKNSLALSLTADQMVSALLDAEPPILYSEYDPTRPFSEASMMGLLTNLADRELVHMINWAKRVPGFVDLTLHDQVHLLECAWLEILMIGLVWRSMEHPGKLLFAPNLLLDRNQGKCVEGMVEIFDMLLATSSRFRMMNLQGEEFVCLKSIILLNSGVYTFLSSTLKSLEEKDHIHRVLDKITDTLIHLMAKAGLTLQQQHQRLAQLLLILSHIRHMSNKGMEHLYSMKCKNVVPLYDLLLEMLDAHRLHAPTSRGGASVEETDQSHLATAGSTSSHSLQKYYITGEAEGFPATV

[4] = target: Estrogen receptor (Homo sapiens) (UniProt P03372); assay: qHTS assay to identify small molecule agonists of the estrogen receptor alpha (ER-alpha) signaling pathway using the BG1 cell line (AID 743079); details: BG1Luc4E2 cells, ERE-luciferase agonist, 22 h; series mostly up to 70.3 µM; note: nearly all actives have a fitted effect of over 20% in size; note: potency is the fitted concentration of half-maximal effect
[5] = qHTS assay to identify small molecule antagonists of the estrogen receptor alpha (ER-alpha) signaling pathway using the BG1 cell line (AID 743080; calls by dose curve;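 note: BG1 cells stimulated with 17beta-estradiol alongside compound; nearly all actives have a fitted effect of over 25% in size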; note: potency is the fitted concentration of half-maximal effect); details: BG1Luc4E2 ERE-luciferase antagonist mode, luminescence; series mostly up to 70.3 µM
How it was run: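 Readout is ONE-Glo luminescence, taken 30 min at room temperature after reagent addition, preceded by a CellTiter-Fluor viability read; BG1-Luc-4E2 cells had received compound and 17beta-estradiol for 21.5 h at 37 C.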

[6] = qHTS assay to identify small molecule antagonists of the estrogen receptor alpha (ER-alpha) signaling pathway using the BG1 cell line - cell viability counter screen (AID 743081); details: BG1Luc4E2 viability, CellTiter-Fluor, 22 h; series mostly up to 70.3 µM;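 note: compound given together with 17beta-estradiol as the ER stimulus; nearly all actives have a fitted effect of over 45% in size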; note: potency is the fitted concentration of half-maximal effect
Aromatase (Homo sapiens) = Aromatase (Homo sapiens) (UniProt P11511); assay: qHTS assay to identify aromatase inhibitors (AID 743083); details: MCF-7 aro ERE, testosterone-driven ERE luciferase, 24 h; series mostly up to 70.3 µM; note: nearly all actives have a fitted effect of over 55% in size; note: potency is the fitted concentration of half-maximal effect
Chain of Aromatase (Homo sapiens) (P11511 whole entry, looked up): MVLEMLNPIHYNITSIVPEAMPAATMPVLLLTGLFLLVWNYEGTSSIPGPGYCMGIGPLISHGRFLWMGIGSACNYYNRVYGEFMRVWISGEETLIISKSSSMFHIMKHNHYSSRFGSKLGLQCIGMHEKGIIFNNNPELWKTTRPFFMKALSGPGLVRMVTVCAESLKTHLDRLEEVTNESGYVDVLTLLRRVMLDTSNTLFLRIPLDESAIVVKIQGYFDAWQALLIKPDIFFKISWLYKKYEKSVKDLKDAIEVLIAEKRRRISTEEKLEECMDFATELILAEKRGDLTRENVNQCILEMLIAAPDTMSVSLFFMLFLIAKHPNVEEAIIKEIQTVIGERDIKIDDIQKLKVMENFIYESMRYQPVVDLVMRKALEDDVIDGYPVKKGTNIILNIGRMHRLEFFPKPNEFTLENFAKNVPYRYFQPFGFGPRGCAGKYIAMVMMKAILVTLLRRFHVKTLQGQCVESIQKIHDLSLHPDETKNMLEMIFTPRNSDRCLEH

[7] = target: Aryl hydrocarbon receptor (Homo sapiens) (UniProt P35869); assay: qHTS assay to identify small molecule that activate the aryl hydrocarbon receptor (AhR) signaling pathway (AID 743085); details: HepG2 AhR-luc (HG2L7.5c1), luciferase, 24 h; series mostly up to 70.3 µM; note: nearly all actives have a fitted effect of over 15% in size; note: potency is the fitted concentration of half-maximal effect;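 for activation: HG2L7.5c1 human HepG2 liver cells with stably integrated DRE-driven firefly reporter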
Chain of Aryl hydrocarbon receptor (Homo sapiens) (P35869 whole entry, looked up): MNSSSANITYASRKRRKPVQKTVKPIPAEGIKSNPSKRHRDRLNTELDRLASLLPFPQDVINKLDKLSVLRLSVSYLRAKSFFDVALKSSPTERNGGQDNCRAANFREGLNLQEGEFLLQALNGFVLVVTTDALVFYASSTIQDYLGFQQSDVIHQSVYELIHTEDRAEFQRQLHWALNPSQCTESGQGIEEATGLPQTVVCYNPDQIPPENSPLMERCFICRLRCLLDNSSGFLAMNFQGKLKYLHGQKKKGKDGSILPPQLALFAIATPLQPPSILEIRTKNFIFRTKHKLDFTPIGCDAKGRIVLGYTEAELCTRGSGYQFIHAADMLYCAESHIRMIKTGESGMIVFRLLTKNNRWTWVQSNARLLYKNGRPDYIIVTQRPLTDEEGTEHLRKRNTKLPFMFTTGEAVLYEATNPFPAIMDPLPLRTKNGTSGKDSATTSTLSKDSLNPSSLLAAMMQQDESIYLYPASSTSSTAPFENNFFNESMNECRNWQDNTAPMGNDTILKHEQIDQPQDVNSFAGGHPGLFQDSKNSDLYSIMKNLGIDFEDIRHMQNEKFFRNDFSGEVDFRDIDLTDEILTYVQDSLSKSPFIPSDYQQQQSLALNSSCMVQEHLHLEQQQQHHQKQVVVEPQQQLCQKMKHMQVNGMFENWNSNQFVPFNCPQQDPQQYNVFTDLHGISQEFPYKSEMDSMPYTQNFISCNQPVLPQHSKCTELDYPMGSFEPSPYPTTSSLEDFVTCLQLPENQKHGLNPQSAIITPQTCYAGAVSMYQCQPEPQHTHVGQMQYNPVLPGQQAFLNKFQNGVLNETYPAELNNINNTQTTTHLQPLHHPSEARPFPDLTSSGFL
How it was run: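 Measured in HG2L7.5c1 cells: CellTiter-Fluor signal (30 min incubation, 37C) for viability, then luciferase luminescence (30 min, room temperature). Compound contact time was 24 h at 37C, following a 5 h pre-incubation.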

[8] = qHTS assay to identify small molecule that activate the aryl hydrocarbon receptor (AhR) signaling pathway - cell viability counter screen (AID 743086); details: HepG2-AhR-luc viability, CellTiter-Fluor, 24 h; series mostly up to 70.3 µM; note: nearly all actives have a fitted effect of over 45% in size; note: potency is the fitted concentration of half-maximal effect
How it was run: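 HepG2-AhR-luc (HG2L7.5c1) cells, 4000/well, were preincubated 5 h at 37C, exposed to compound in qHTS format for 24 hr at 37C, then given CellTiter-Fluor for 30 min; viability was read as fluorescence in the reporter wells.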

[9] = target: Peroxisome proliferator-activated receptor gamma (Homo sapiens) (UniProt P37231); assay: qHTS assay to identify small molecule agonists of the peroxisome proliferator-activated receptor gamma (PPARg) signaling pathway (AID 743094; active = well fitted activation curve with a large enough effect in the signal ratio in the repeat runs, not every such curve was filed as active; inconclusive = weak or mixed curves, or effect the other way; inactive = no such curve, though single readings can be large or run the other way; the % refers to the signal ratio); details: HEK293H PPARg-UAS-bla, beta-lactamase FRET ratio, 17 h; series mostly up to 57 µM
Chain of Peroxisome proliferator-activated receptor gamma (Homo sapiens) (P37231 whole entry, looked up): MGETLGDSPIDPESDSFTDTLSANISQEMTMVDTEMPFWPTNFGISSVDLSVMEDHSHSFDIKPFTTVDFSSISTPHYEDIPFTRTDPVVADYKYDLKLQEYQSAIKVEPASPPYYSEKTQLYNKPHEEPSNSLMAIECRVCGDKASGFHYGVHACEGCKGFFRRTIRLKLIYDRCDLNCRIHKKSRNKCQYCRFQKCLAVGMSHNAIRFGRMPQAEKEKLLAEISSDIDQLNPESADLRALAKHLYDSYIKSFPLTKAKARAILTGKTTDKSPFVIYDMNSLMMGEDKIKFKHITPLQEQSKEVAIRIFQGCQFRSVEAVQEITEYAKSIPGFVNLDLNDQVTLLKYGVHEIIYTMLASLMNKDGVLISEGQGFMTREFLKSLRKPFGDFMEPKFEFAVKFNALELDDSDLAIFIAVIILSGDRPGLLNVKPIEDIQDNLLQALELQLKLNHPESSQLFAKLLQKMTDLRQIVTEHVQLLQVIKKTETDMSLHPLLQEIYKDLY
How it was run: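 Cell-based bla reporter, HEK293H background, PPARg-driven UAS. Pre-incubation 5 h, 37C, 5% CO2. Compound 17 h, 37C. Substrate 1 h RT; fluorescence.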

[10] = qHTS assay to identify small molecule antagonists of the peroxisome proliferator-activated receptor gamma (PPARg) signaling pathway - cell viability counter screen (AID 743194); details: PPARg-bla HEK293H viability, CellTiter-Glo luminescence, 17 h, co-treated with 50 nM rosiglitazone; series mostly up to 62.6 µM; note: nearly all actives have a fitted effect of over 55% in size; note: potency is the fitted concentration of half-maximal effect
How it was run: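 PPARg-UAS-bla HEK293H cells were plated, rested 5 h at 37 C, then treated with compounds plus rosiglitazone (50 nM final) for 17 h at 37 C; viability was then read by CellTiter-Glo luminescence after 30 min at room temperature.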

[11] = qHTS assay for small molecule agonists of the antioxidant response element (ARE) signaling pathway (AID 743202; active = well fitted activation curve with a large enough effect in the signal ratio in the repeat runs, not every such curve was filed as active; inconclusive = weak or mixed curves, or effect the other way; inactive = no such curve, though single readings can be large or run the other way; the % refers to the signal ratio; note: potency is the fitted concentration of half-maximal effect); details: HepG2 ARE-bla reporter, beta-lactamase FRET, 16 h; series mostly up to 73.3 µM
How it was run: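 Steps: seed ARE-bla HepG2 cells (2,000/well); incubate 5 h at 37 C; add compounds by pin tool; incubate 16 h at 37 C; add FRET substrate; read fluorescence after 2 h at RT.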

[12] = qHTS assay for small molecule agonists of the antioxidant response element (ARE) signaling pathway - cell viability counter screen (AID 743203; calls by dose curve; note: nearly all actives have a fitted effect of over 55% in size; note: potency is the fitted concentration of half-maximal effect); details: ARE-bla HepG2 viability, CellTiter-Glo luminescence, 16 h; series mostly up to 73.3 µM
How it was run: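 Measured in the same wells as the beta-lactamase ARE reporter, this read-out is CellTiter-Glo luminescence from HepG2 ARE-bla cells given compounds for 16 hrs.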

[13] = qHTS assay for small molecule activators of the heat shock response signaling pathway - cell viability counter screen (AID 743209); details: HSE-bla HeLa viability, CellTiter-Glo luminescence, 5 h; series mostly up to 62.6 µM; note: nearly all actives have a fitted effect of over 50% in size; note: potency is the fitted concentration of half-maximal effect
How it was run: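 Same-well multiplex: after 2.5 h room-temperature incubation with LiveBLAzer B/G substrate and fluorescence reading, CellTiter-Glo reagent was added to HSE-bla HeLa cells that had received compound for 5 h at 37 C; luminescence read after 30 min.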

[14] = qHTS assay for small molecule activators of the heat shock response signaling pathway (AID 743210; active = well fitted activation curve with a large enough effect in the signal ratio in the repeat runs, with a control signal flat, not every such curve was filed as active; inconclusive = weak or mixed curves; the % refers to the signal ratio;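 note: HeLa cells with beta-lactamase reporter driven by heat shock elements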); details: HeLa HSE-bla reporter, beta-lactamase ratio, 5 h; series mostly up to 62.6 µM
How it was run: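 Activation of heat shock element-controlled beta-lactamase expression is measured in HeLa cells by LiveBLAzer FRET fluorescence, with compound exposure lasting 5 h at 37 C and substrate loading 2.5 h at room temperature.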

[15] = qHTS assay to identify small molecule antagonists of the thyroid receptor (TR) signaling pathway - cell viability counter screen (AID 743064); details: GH3.TRE-Luc viability, CellTiter-Fluor, 24 h; series mostly up to 70.3 µM; note: nearly all actives have a fitted effect of over 50% in size; note: potency is the fitted concentration of half-maximal effect
How it was run: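 Counter screen for cytotoxicity: compound plus T3 (1 nM final) on GH3.TRE-Luc cells, 23.5 h at 37 °C, then fluorescence viability readout with CellTiter-Fluor.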

[16] = target: Estrogen receptor (Homo sapiens) (UniProt P03372); assay: qHTS assay to identify small molecule antagonists of the estrogen receptor alpha (ER-alpha) signaling pathway (AID 743069; active = well fitted curve in the direction sought with a large enough effect in the signal ratio in the repeat runs, not every such curve was filed as active; inconclusive = weak or mixed curves, or effect the other way; inactive = no such curve, though single readings can be large or run the other way; the % refers to the signal ratio; note: potency is the fitted concentration of half-maximal effect); details: HEK293 ER-alpha-UAS-bla, beta-lactamase ratio, antagonist mode; series mostly up to 69.4 µM
How it was run: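 Screening used a UAS-driven beta-lactamase reporter integrated into HEK293 cells expressing ER-alpha, stimulated with 17beta-estradiol alongside test compounds over 18 hr at 37C; signal came from LiveBLAzer B/G FRET fluorescence.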

[17] = qHTS assay to identify aromatase inhibitors - cell viability counter screen (AID 743084); details: MCF-7 aro ERE viability, CellTiter-Fluor, 24 h; series mostly up to 70.3 µM;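 note: cells stimulated with testosterone during compound exposure; nearly all actives have a fitted effect of over 55% in size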; note: potency is the fitted concentration of half-maximal effect
[18] = qHTS assay to identify small molecule antagonists of the thyroid receptor (TR) signaling pathway (AID 743065); details: GH3.TRE-Luc, T3-stimulated luciferase inhibition, 23.5 h; series mostly up to 70.3 µM; note: nearly all actives have a fitted effect of over 55% in size; note: potency is the fitted concentration of half-maximal effect
How it was run: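 GH3.TRE-Luc rat pituitary cells carrying two TR response elements driving luciferase were plated for 4 h, given compound plus 1 nM T3 (final), and incubated 23.5 h at 37 C. ONE-Glo luminescence measured reporter inhibition; CellTiter-Fluor fluorescence tracked cytotoxicity.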

[19] = target: Peroxisome proliferator-activated receptor gamma (Homo sapiens) (UniProt P37231); assay: qHTS assay to identify small molecule antagonists of the peroxisome proliferator-activated receptor gamma (PPARg) signaling pathway (AID 743191; calls by dose curve; note: nearly all actives have a fitted effect of over 30% in size); details: HEK293H PPARg-UAS-bla, beta-lactamase ratio, antagonist, 17 h; series mostly up to 62.6 µM
How it was run: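 GeneBLAzer PPARg UAS-bla HEK293H cells carrying a UAS-driven beta-lactamase reporter were plated at 3000 cells/well, preincubated 5 h at 37C, then given compound for 17 h at 37C; LiveBLAzer B/G FRET substrate was read after 1 h at room temperature.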

SMILES | Potency [1] | Potency [2] | Potency [3] | Potency [4] | Potency [5] | Potency [6] | Potency (Aromatase (Homo sapiens)) | Potency [7] | Potency [8] | Potency [9] | Potency [10] | Potency [11] | Potency [12] | Potency [13] | Potency [14] | Potency [15] | Potency [16] | Potency [17] | Potency [18] | Potency [19]
CCCOC(=O)c1cc(O)c(O)c(O)c1 | inactive | inactive | 9.52 µM [inconclusive] (active) and 19.4 µM [inconclusive] (active) and 61.6 µM [inconclusive] (active) | 26.6 µM (active) and inactive | inactive | inactive | inactive | 4.22 µM (active) and inactive | inactive | inactive | inactive | 15.3 µM (active) | inactive | inactive | inactive |  |  |  |  | 
CCCCCCCCCCCCCC[P+](CCCC)(CCCC)CCCC |  | 3.45 µM (active) and 8.71 µM (active) |  |  | 6.82 µM (active) and 4.86 µM (active) | 17.1 µM (active) and 15.4 µM (active) | 7.65 µM (active) and 6.11 µM (active) | inactive | 68.2 µM (active) and 54.5 µM (active) |  | 3.45 µM (active) and 3.47 µM (active) |  | 15.3 µM (active) and 10.9 µM (active) | 6.88 µM (active) and 13.8 µM (active) |  | 2.16 µM (active) and 2.17 µM (active) | 21.9 µM [cytotoxic] (active) | 17.1 µM (active) and 19.3 µM (active) |  | 
Oc1c(Cl)cc(Cl)cc1Sc1cc(Cl)cc(Cl)c1O | inactive | 21.9 µM (active) and 44.4 µM (active) and 27.5 µM (active) | inactive |  | 26.6 µM (active) and 48.6 µM (active) | inactive | 21.1 µM (active) and 15.4 µM (active) and 17.5 µM (active) | inactive | inactive |  |  |  |  | 43.8 µM (active) and 49 µM (active) and inactive | inactive |  | 6.93 µM [inconclusive] (active) and 1.77 µM [inconclusive] (active) |  | 8.63 µM (active) [middle of 4 runs] | 
CC(C)(C)NCC(O)COc1ccccc1OCC1CCCO1 (configuration not stated) |  |  |  |  |  |  |  |  |  |  | inactive | inactive | inactive | inactive | inactive |  |  |  |  | inactive
OCCN1CCNCC1 |  |  | inactive | inactive | inactive | inactive | inactive | inactive | inactive | inactive |  |  | inactive | inactive | inactive | inactive | inactive | inactive |  | inactive
CC(C)(C)NCC(O)c1cc(O)cc(O)c1 (configuration not stated) | inactive | inactive |  |  |  | inactive | inactive | inactive | inactive |  | inactive | inactive | inactive | inactive | inactive |  |  | inactive | inactive | 
CC(=O)Nc1ccc(C(=O)CCl)cc1 |  | inactive |  |  |  | inactive | inactive | inactive | inactive | inactive |  | 34.6 µM (active) | inactive and 19.3 µM (active) | inactive and 3.89 µM (active) | inactive | inactive and 8.63 µM (active) |  | 7.7 µM (active) |  | 
CC1COc2c(N3CCN(C)CC3)c(F)cc3c(=O)c(C(=O)O)cn1c23 (configuration not stated) | inactive | inactive |  |  |  | inactive | inactive | inactive | inactive |  |  | inactive | inactive | inactive | inactive |  |  | inactive |  | inactive
